Our source for the potency estimated from few doses values is PMC11062922 (Nature Chemical Biology, 2023).

Read-outs that look alike come from different tables or passages of the source.

Common to all, as to set-up: species or system human, MV4-11 + K-562 + COLO205 + SK-N-BE2 + OVCAR-8
The subject of one assay is ADK. The conditions noted are these: read-out: apparent Kd, n = 1.
For a further assay, the system named is CAMK2B. The conditions noted are these: read-out: apparent Kd; compound concentrations:100 nM and 1000 nM (sheet 'Samples'); n = 1.
The subject of a further assay is CAMK2D. The note with it: read-out: apparent Kd; compound concentrations:100 nM and 1000 nM (sheet 'Samples'); n = 1.
A further assay concerns CSNK1G1. The conditions noted are these: read-out: apparent Kd, n = 1.
Another assay relates to EIF2AK1. The conditions noted are these: read-out: apparent Kd; compound concentrations:100 nM and 1000 nM (sheet 'Samples'); n = 1.
The test system of the next assay is ERN2. The note with it: read-out: apparent Kd; compound concentrations:100 nM and 1000 nM (sheet 'Samples'); n = 1.
The test system of another assay is FN3KRP. The conditions noted are these: read-out: apparent Kd; compound concentrations:100 nM and 1000 nM (sheet 'Samples'); n = 1.
In the next assay the test system is FN3K. The conditions noted are these: read-out: apparent Kd; compound concentrations:100 nM and 1000 nM (sheet 'Samples'); n = 1.
Another assay deals with ICK. The note with it: read-out: apparent Kd; compound concentrations:100 nM and 1000 nM (sheet 'Samples'); n = 1.
For another assay, the system named is LATS1. The conditions noted are these: read-out: apparent Kd; compound concentrations:100 nM and 1000 nM (sheet 'Samples'); n = 1.
For a further assay, the system named is MAP2K1. The conditions noted are these: read-out: apparent Kd, n = 1.
Another assay deals with MAP2K2. The conditions noted are these: read-out: apparent Kd; compound concentrations:100 nM and 1000 nM (sheet 'Samples'); n = 1.
For the next assay, the system named is MAPK3. The note with it: read-out: apparent Kd; compound concentrations:100 nM and 1000 nM (sheet 'Samples'); n = 1.
The next assay deals with NEK2. The note with it: read-out: apparent Kd; compound concentrations:100 nM and 1000 nM (sheet 'Samples'); n = 1.
For the next assay, the system named is NQO2. The note with it: read-out: apparent Kd; compound concentrations:100 nM and 1000 nM (sheet 'Samples'); n = 1.
The next assay has as its system NUAK1. The conditions noted are these: read-out: apparent Kd; compound concentrations:100 nM and 1000 nM (sheet 'Samples'); n = 1.
The subject of a further assay is PAK6. The conditions noted are these: read-out: apparent Kd; compound concentrations:100 nM and 1000 nM (sheet 'Samples'); n = 1.
The test system of a further assay is PBK. The note with it: read-out: apparent Kd; compound concentrations:100 nM and 1000 nM (sheet 'Samples'); n = 1.
For a further assay, the system named is PDXK. The note with it: read-out: apparent Kd; compound concentrations:100 nM and 1000 nM (sheet 'Samples'); n = 1.
A further assay concerns PFKP. The conditions noted are these: read-out: apparent Kd; compound concentrations:100 nM and 1000 nM (sheet 'Samples'); n = 1.
The next assay has as its system PRKX;PRKY. The note with it: read-out: apparent Kd; compound concentrations:100 nM and 1000 nM (sheet 'Samples'); n = 1.
The subject of a further assay is TESK1. The note with it: read-out: apparent Kd; compound concentrations:100 nM and 1000 nM (sheet 'Samples'); n = 1.
A further assay deals with TP53RK. The note with it: read-out: apparent Kd; compound concentrations:100 nM and 1000 nM (sheet 'Samples'); n = 1.
For another assay, the system named is ADRBK1. The conditions noted are these: read-out: apparent Kd; compound concentrations:100 nM and 1000 nM (sheet 'Samples'); n = 1.
For the next assay, the system named is CAMK4. The conditions noted are these: read-out: apparent Kd; compound concentrations:100 nM and 1000 nM (sheet 'Samples'); n = 1.
The next assay concerns CDK6. The conditions noted are these: read-out: apparent Kd; compound concentrations:100 nM and 1000 nM (sheet 'Samples'); n = 1.
A further assay has as its system FLT3. The note with it: read-out: apparent Kd; compound concentrations:100 nM and 1000 nM (sheet 'Samples'); n = 1.
The next assay relates to NNT. The conditions noted are these: read-out: apparent Kd; compound concentrations:100 nM and 1000 nM (sheet 'Samples'); n = 1.
The subject of the next assay is NQO1. The note with it: read-out: apparent Kd; compound concentrations:100 nM and 1000 nM (sheet 'Samples'); n = 1.
For another assay, the system named is COX5A. The conditions noted are these: read-out: apparent Kd; compound concentrations: 100 nM and 1000 nM (sheet 'Samples'), CATDS: 3.6331945852285497E-2; n = 1.
For the next assay, the system named is CSNK1A1. The conditions noted are these: read-out: apparent Kd; compound concentrations: 100 nM and 1000 nM (sheet 'Samples'), CATDS: 6.6366617124681102E-2; n = 1.
The next assay has as its system CSNK1D. The note with it: read-out: apparent Kd; compound concentrations: 100 nM and 1000 nM (sheet 'Samples'), CATDS: 0.21669980545697101; n = 1.
Another assay has as its system CSNK1E. The conditions noted are these: read-out: apparent Kd; compound concentrations: 100 nM and 1000 nM (sheet 'Samples'), CATDS: 0.13524385654208201; n = 1.
In a further assay the test system is CSNK1G3. The conditions noted are these: read-out: apparent Kd; compound concentrations: 100 nM and 1000 nM (sheet 'Samples'), CATDS: 3.7890071369445298E-2; n = 1.
For a further assay, the system named is T1, DJA1.
T1 construct: gene DNAJA1
The note with it: read-out: apparent Kd; compound concentrations: 100 nM and 1000 nM (sheet 'Samples'), CATDS: 3.3060215115758199E-2; n = 1.

The test system of the next assay is MAP4K5. The note with it: read-out: apparent Kd; compound concentrations: 100 nM and 1000 nM (sheet 'Samples'), CATDS: 3.4056635134305298E-2; n = 1.
In another assay the test system is MAPK10. The note with it: read-out: apparent Kd; compound concentrations: 100 nM and 1000 nM (sheet 'Samples'), CATDS: 4.2468368704664097E-2; n = 1.
A further assay deals with MAPK11. The conditions noted are these: read-out: apparent Kd; compound concentrations: 100 nM and 1000 nM (sheet 'Samples'), CATDS: 0.108415283939704; n = 1.
The next assay relates to MAPK14. The note with it: read-out: apparent Kd; compound concentrations: 100 nM and 1000 nM (sheet 'Samples'), CATDS: 0.505182268244599; n = 1.
The next assay concerns MAPK9. The note with it: read-out: apparent Kd; compound concentrations: 100 nM and 1000 nM (sheet 'Samples'), CATDS: 5.19093996737921E-2; n = 1.
In another assay the test system is MAPKAPK2. The conditions noted are these: read-out: apparent Kd; compound concentrations: 100 nM and 1000 nM (sheet 'Samples'), CATDS: 0.16433458855485; n = 1.
A further assay relates to NLK. The conditions noted are these: read-out: apparent Kd; compound concentrations: 100 nM and 1000 nM (sheet 'Samples'), CATDS: 5.68204402660955E-2; n = 1.
In another assay the test system is PKN3. The note with it: read-out: apparent Kd; compound concentrations: 100 nM and 1000 nM (sheet 'Samples'), CATDS: 3.0507466694278802E-2; n = 1.
Another assay deals with PRKCA. The conditions noted are these: read-out: apparent Kd; compound concentrations: 100 nM and 1000 nM (sheet 'Samples'), CATDS: 4.1145920495800903E-2; n = 1.
Another assay concerns PRKCB. The conditions noted are these: read-out: apparent Kd; compound concentrations: 100 nM and 1000 nM (sheet 'Samples'), CATDS: 3.4087347473579097E-2; n = 1.
The next assay has as its system PRKD2. The conditions noted are these: read-out: apparent Kd; compound concentrations: 100 nM and 1000 nM (sheet 'Samples'), CATDS: 3.50594175571005E-2; n = 1.
Another assay deals with PRKD3. The conditions noted are these: read-out: apparent Kd; compound concentrations: 100 nM and 1000 nM (sheet 'Samples'), CATDS: 3.1320583757310602E-2; n = 1.
For a further assay, the system named is RIPK2. The conditions noted are these: read-out: apparent Kd; compound concentrations: 100 nM and 1000 nM (sheet 'Samples'), CATDS: 4.9528140659543501E-2; n = 1.
Setting [1] is: compound concentrations:100 nM and 1000 nM (sheet 'Samples').

For `C[C@@H](c1ccccc1)[C@@H](C(=O)Nc1ccc(I)cc1F)N1C(=O)N[C@H](c2ccc(OC[C@H](O)CO)cc2)C1=O` [RO5068760-000], the potency estimated from few doses is 1 µM with ADK (setting [1]); 0.544 µM in the assay with CAMK2B; 0.45 µM with CAMK2D; 2.04 µM with CSNK1G1 (setting [1]); 1.39 µM in the assay on EIF2AK1; 1.17 µM with ERN2. Besides, the potency estimated from few doses is 0.959 µM in the assay with FN3KRP; 1.2 µM in the assay on FN3K; 1.31 µM in the assay on ICK; 1.76 µM with LATS1; 0.183 µM in the assay on MAP2K1 (compound concentrations: 100 nM and 1000 nM (sheet 'Samples'), CATDS: 0.123510753631687); 0.165 µM with MAP2K2. Besides, the potency estimated from few doses was 1.33 µM with MAPK3; 1.57 µM in the assay with NEK2; 0.787 µM in the assay on NQO2; 1.92 µM in the assay with NUAK1; 1.73 µM in the assay on PAK6; 2.03 µM in the assay with PBK. Besides, the potency estimated from few doses was 0.612 µM with PDXK; 2.22 µM with PFKP; 1.13 µM with PRKX;PRKY; 0.543 µM in the assay with TESK1; 1.62 µM in the assay with TP53RK.

For the compound `NS(=O)(=O)c1ccc(N/N=C2\C(=O)Nc3ccc(Cl)cc32)cc1` [GW280670X], the potency estimated from few doses with ADRBK1 was 1.88 µM; in the assay with CAMK4, 1.33 µM; with CDK6, 2.28 µM; in the assay with FLT3 it was 1.09 µM; with MAP2K1 (setting [1]), 2 µM; with NNT, 1.29 µM. Also, the potency estimated from few doses in the assay on NQO1 was 1.85 µM.

Take `Cl.Cl.Cl.Fc1ccc(-c2ncn(C3CCNCC3)c2-c2ccnc(Nc3ccccc3)n2)cc1.Fc1ccc(-c2ncn(C3CCNCC3)c2-c2ccnc(Nc3ccccc3)n2)cc1` [SB-238039-R]: the potency estimated from few doses with ADK (compound concentrations: 100 nM and 1000 nM (sheet 'Samples'), CATDS: 3.8521875066841203E-2) is 0.704 µM; with COX5A it was 0.873 µM; with CSNK1A1 it was 0.131 µM; in the assay with CSNK1D it was 0.00661 µM; with CSNK1E it was 0.0185 µM; with CSNK1G1 (compound concentrations: 100 nM and 1000 nM (sheet 'Samples'), CATDS: 3.36950722911461E-2), 1.18 µM. Besides, the potency estimated from few doses with CSNK1G3 was 0.747 µM; in the assay on DJA1, 1.29 µM; with MAP4K5 it was 1.13 µM; with MAPK10 it was 0.504 µM; in the assay on MAPK11, 0.0327 µM; in the assay on MAPK14, 0.00159 µM. Moreover, the potency estimated from few doses in the assay with MAPK9 was 0.27 µM; in the assay on MAPKAPK2, 0.0118 µM; with NLK it was 0.206 µM; with PKN3 it was 1.9 µM; in the assay on PRKCA, 0.56 µM; in the assay on PRKCB it was 1.13 µM. Besides, the figures for the potency estimated from few doses in the assay on PRKD2, with PRKD3 and in the assay with RIPK2 were 1 µM, 1.66 µM and 0.311 µM, respectively.
